Results reported in PubChem BioAssay (EPA / NIEHS).
Active and inactive are the calls of the source. Rule for the calls: active = hit-call score of the fitted dose curve at least 0.9, where 1 is the maximum; inactive = score below 0.9.

What was measured:
[1] = BSK_CASM3C_SRB: Viability Assessment in the BioMAP Diversity Plus: CASM3C Assay (AID 2283050); conditions: primary human coronary artery smooth muscle cells;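 note: total protein by SRB staining as cytotoxicity measure in parallel cultures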
[2] = read-out: Thrombomodulin, THBD (gene 7056); assay: BSK_CASM3C_Thrombomodulin: BioMAP Diversity Plus: CASM3C Assay for Thrombomodulin Biomarker Activity (AID 2283051); conditions: primary human coronary artery smooth muscle cells; actives raise or lower the signal;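 note: thrombomodulin protein level measured by ELISA 24 h after dosing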
[3] = read-out: Tissue Factor, F3 (gene 2152); assay: BSK_CASM3C_TissueFactor: BioMAP Diversity Plus: CASM3C Assay for Tissue Factor Biomarker Activity (AID 2283052); conditions: primary human coronary artery smooth muscle cells; actives raise or lower the signal;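 note: cell surface tissue factor protein level read by ELISA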
[4] = read-out: Interferon-gamma inducible Protein 10 (IP10), CXCL10 (gene 3627); assay: BSK_hDFCGF_IP10: BioMAP Diversity Plus: hDFCGF Assay for Interferon-gamma inducible Protein 10 (IP10) Biomarker Activity (AID 2283053); conditions: primary human foreskin fibroblasts; actives raise or lower the signal
Procedure, shortened: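 Primary foreskin fibroblasts, human; 24 h compound exposure; IP-10 by ELISA; bidirectional fit vs DMSO.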

[5] = read-out: Urokinase-type plasminogen activator receptor (uPAR), PLAUR (gene 5329); assay: BSK_CASM3C_uPAR: BioMAP Diversity Plus: CASM3C Assay for Urokinase-type plasminogen activator receptor (uPAR) Biomarker Activity (AID 2283054); conditions: primary human coronary artery smooth muscle cells; actives raise or lower the signal;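 note: cell-surface uPAR protein level quantified by ELISA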
[6] = read-out: Vascular cell adhesion molecule 1 (VCAM1), VCAM1 (gene 7412); assay: BSK_CASM3C_VCAM1: BioMAP Diversity Plus: CASM3C Assay for Vascular cell adhesion molecule 1 (VCAM1) Biomarker Activity (AID 2283055); conditions: primary human coronary artery smooth muscle cells; actives raise or lower the signal;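 note: VCAM-1 protein level quantified by ELISA on the cells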
[7] = read-out: Collagen III, COL3A1 (gene 1281); assay: BSK_hDFCGF_CollagenIII: BioMAP Diversity Plus: hDFCGF Assay for Collagen III Biomarker Activity (AID 2283056); conditions: primary human foreskin fibroblasts; actives raise or lower the signal
Procedure, shortened: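 Response relative to DMSO, fitted in both directions, reflects ELISA-measured collagen III in human primary skin fibroblasts 24 h after compound addition.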

[8] = read-out: Epidermal growth factor receptor (EGFR), EGFR (gene 1956); assay: BSK_hDFCGF_EGFR: BioMAP Diversity Plus: hDFCGF Assay for Epidermal growth factor receptor (EGFR) Biomarker Activity (AID 2283057); conditions: primary human foreskin fibroblasts; actives raise or lower the signal
Procedure, shortened: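 hDFCGF system, primary human foreskin fibroblasts; compound 24 h; EGFR measured by ELISA; DMSO = negative control/baseline; bidirectional fitting.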

[9] = read-out: Interleukin-8 (IL8), CXCL8 (gene 3576); assay: BSK_hDFCGF_IL8: BioMAP Diversity Plus: hDFCGF Assay for Interleukin-8 (IL8) Biomarker Activity (AID 2283058); conditions: primary human foreskin fibroblasts; actives raise or lower the signal
Procedure, shortened: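 Fibroblast monolayers (human foreskin, hDFCGF) received test chemical for 24 h before ELISA detection of IL-8; either increases or decreases relative to DMSO count as activity.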

[10] = BSK_hDFCGF_Proliferation: Cell Proliferation Assessment in the BioMAP Diversity Plus: hDFCGF Assay (AID 2283059); conditions: primary human foreskin fibroblasts;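 note: curves fitted for both rise and fall of signal versus DMSO baseline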
Procedure, shortened: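 Total protein read at 560 nm after 0.1% SRB staining of TCA-fixed human skin fibroblasts, […]. Activity is fitted in both directions relative to DMSO as baseline.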

[11] = read-out: Macrophage colony-stimulating factor (MCSF), CSF1 (gene 1435); assay: BSK_hDFCGF_MCSF: BioMAP Diversity Plus: hDFCGF Assay for Macrophage colony-stimulating factor (MCSF) Biomarker Activity (AID 2283060); conditions: primary human foreskin fibroblasts; actives raise or lower the signal
Procedure, shortened: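 fibroblasts (human foreskin, primary), 24 h post-dose; M-CSF by ELISA; bidirectional fit, DMSO = baseline.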

[12] = BSK_hDFCGF_SRB: Viability Assessment in the BioMAP Diversity Plus: hDFCGF Assay (AID 2283061); conditions: primary human foreskin fibroblasts;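 note: cells exposed to compound for 24 h before the read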
Procedure, shortened: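 SRB-based viability read on primary human skin fibroblasts at 24 h: TCA fixation, 0.1% dye, 560 nm. Gain or loss of signal is fitted against the DMSO negative control.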

[13] = read-out: TIMP metallopeptidase inhibitor 1 (TIMP1), TIMP1 (gene 7076); assay: BSK_hDFCGF_TIMP1: BioMAP Diversity Plus: hDFCGF Assay for TIMP metallopeptidase inhibitor 1 (TIMP1) Biomarker Activity (AID 2283062); conditions: primary human foreskin fibroblasts; actives raise or lower the signal
Procedure, shortened: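 Bidirectional curve fitting against DMSO baseline yielded this endpoint, based on ELISA detection of TIMP-1 in primary human foreskin fibroblasts exposed to compound for 24 h.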

[14] = read-out: Monokine induced gamma interferon (MIG), CXCL9 (gene 4283); assay: BSK_hDFCGF_MIG: BioMAP Diversity Plus: hDFCGF Assay for Monokine induced gamma interferon (MIG) Biomarker Activity (AID 2283063); conditions: primary human foreskin fibroblasts; actives raise or lower the signal
Procedure, shortened: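 Endpoint derived by bidirectional fitting relative to DMSO; MIG quantified via ELISA in primary human foreskin fibroblasts harvested 24 h after dosing.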

[15] = read-out: Matrix Metallopeptidase 1 (MMP1), MMP1 (gene 4312); assay: BSK_hDFCGF_MMP1: BioMAP Diversity Plus: hDFCGF Assay for Matrix Metallopeptidase 1 (MMP1) Biomarker Activity (AID 2283064); conditions: primary human foreskin fibroblasts; actives raise or lower the signal
Procedure, shortened: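 Primary human foreskin fibroblasts exposed to chemicals for 24 h; MMP1 measured by ELISA. Cytotoxicity tracked by SRB staining in parallel cultures; bidirectional fit relative to DMSO.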

[16] = read-out: Plasminogen activator inhibitor-1 (PAI1), SERPINE1 (gene 5054); assay: BSK_hDFCGF_PAI1: BioMAP Diversity Plus: hDFCGF Assay for Plasminogen activator inhibitor-1 (PAI1) Biomarker Activity (AID 2283066); conditions: primary human foreskin fibroblasts; actives raise or lower the signal
Procedure, shortened: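 Primary dermal fibroblasts (human foreskin), hDFCGF system; compound 24 h; PAI-1 by ELISA; bidirectional fit vs DMSO control.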

[17] = read-out: Intercellular Adhesion Molecule 1 (ICAM1), ICAM1 (gene 3383); assay: BSK_KF3CT_ICAM1: BioMAP Diversity Plus: KF3CT Assay for Intercellular Adhesion Molecule 1 (ICAM1) Biomarker Activity (AID 2283067); conditions: primary human keratinocytes with fibroblasts; actives raise or lower the signal
Procedure, shortened: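 Bidirectional curve fitting against a DMSO baseline was applied to ICAM-1 ELISA signal from primary human skin co-cultures harvested 24 h after treatment, with SRB staining of parallel wells for overt cytotoxicity.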

[18] = read-out: Interferon-gamma inducible Protein 10 (IP10), CXCL10 (gene 3627); assay: BSK_KF3CT_IP10: BioMAP Diversity Plus: KF3CT Assay for Interferon-gamma inducible Protein 10 (IP10) Biomarker Activity (AID 2283068); conditions: primary human keratinocytes with fibroblasts; actives raise or lower the signal
Procedure, shortened: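 Human keratinocyte plus foreskin fibroblast primary co-culture exposed to test chemical for 24 h; IP-10 measured by ELISA. Concentration-response fitted bidirectionally against DMSO control as baseline.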

[19] = BSK_KF3CT_SRB: Viability Assessment in the BioMAP Diversity Plus: KF3CT Assay (AID 2283069); conditions: primary human keratinocytes with fibroblasts;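 note: total protein by sulforhodamine B staining as a cytotoxicity measure; fitted for both signal gain and loss against DMSO baseline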
Procedure, shortened: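 Human keratinocyte and foreskin fibroblast co-culture exposed to chemical for 24 h. Total protein measured in parallel cultures by 0.1% sulforhodamine B staining after 10% TCA fixation, read at 560 nm; bidirectional fit relative to DMSO.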

Measured: AC50

C[C@]12CC[C@@H]3c4ccc(O)cc4CC[C@H]3[C@@H]1CC[C@@H]2O
inactive: [1] | [2] | [3] | [4] | [5] | [6] | [8] | [9] | [11] | [12] | [13] | [14] | [15] | [16] | [17] | [18] | [19]
active: [7] 20 µM | [10] 22.8 µM

O=C(c1ccc(OCCN2CCCCC2)cc1)c1c(-c2ccc(O)cc2)sc2cc(O)ccc12
inactive: [2] | [3] | [6]
active: [1] 34.4 µM | [4] 32.2 µM | [5] 33.4 µM | [7] 14.8 µM | [8] 9.63 µM | [9] 33.7 µM | [10] 7.34 µM | [12] 24.4 µM | [13] 35.8 µM | [14] 32.1 µM | [15] 31.7 µM | [16] 15.6 µM | [17] 38 µM | [18] 21 µM | [19] 29.2 µM

CC(C)(C)c1cccc(O)c1
inactive: [1] | [2] | [3] | [4] | [5] | [6] | [7] | [8] | [9] | [10] | [11] | [12] | [13] | [14] | [15] | [16] | [17] | [18] | [19]

CC(C)Cc1ccc(C(C)C(=O)O)cc1 (stereo not drawn)
active: [2] 6.11 µM | [7] 3.33 µM
inactive: [1] | [3] | [4] | [5] | [6] | [8] | [9] | [10] | [11] | [12] | [13] | [14] | [15] | [16] | [17] | [18] | [19]

CCOC(=O)C=Cc1ccccc1
active: [3] 0.0239 µM
inactive: [1] | [2] | [4] | [5] | [6] | [7] | [8] | [9] | [10] | [11] | [12] | [13] | [14] | [15] | [16] | [17] | [18] | [19]

CC=CC(=O)C1=C(C)C=CCC1(C)C
inactive: [1] | [2] | [3] | [4] | [5] | [6] | [7] | [8] | [9] | [10] | [11] | [12] | [13] | [14] | [15] | [17] | [18] | [19]
active: [16] 0.016 µM

CC(C)CCCC(C)(C)O
inactive: [1] | [2] | [3] | [4] | [5] | [6] | [7] | [8] | [9] | [10] | [11] | [12] | [13] | [14] | [15] | [16] | [17] | [18] | [19]

Nc1ccc(N)c([N+](=O)[O-])c1
inactive: [1] | [2] | [4] | [5] | [6] | [7] | [8] | [9] | [11] | [12] | [13] | [14] | [15] | [16] | [17] | [18] | [19]
active: [3] 0.037 µM | [10] 13.4 µM

CC(=O)CCC=C(C)CCC=C(C)C
inactive: [1] | [2] | [3] | [4] | [5] | [7] | [8] | [9] | [11] | [12] | [13] | [14] | [15] | [16] | [17] | [18] | [19]
active: [6] 25.4 µM | [10] 31.3 µM

CCC(=O)OCC=Cc1ccccc1
inactive: [1] | [2] | [3] | [4] | [5] | [6] | [7] | [8] | [9] | [10] | [11] | [12] | [13] | [14] | [15] | [16] | [17] | [18] | [19]

C#C[C@]1(O)CC[C@H]2[C@@H]3CCc4cc(O)ccc4[C@H]3CC[C@@]21C
active: [10] 7.35 µM
inactive: [1] | [2] | [3] | [4] | [5] | [6] | [7] | [8] | [9] | [11] | [12] | [13] | [14] | [15] | [16] | [17] | [18] | [19]
